# Assay outcomes deposited in PubChem BioAssay by SRMLSC.
# Abs 340nm – compound light absorbance at 340 nm, profiling panel, artefact control, biochemical, MLSMR library, data from PS, PMK, MK assays | 65,000 tested, under 10 active | fold change at 10 µM | compound absorbance at 340 nm, fold over control;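 active = at 10 µM dose, initial 340 nm absorbance at least 2 fold that of control wells; inactive = change under 2 fold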;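 note: initial absorbance extrapolated from kinetic A340 decline of NADH oxidation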
# NADH enzymes – inhibitors of PK/LDH coupling enzymes, profiling panel, artefact control, biochemical, MLSMR library; coupled PK/LDH NADH assays, four targets; IC50, µM (titrated, usually from 10 µM); hit rate 0.02% among 65,000; AID 774, 2007;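 active = single-dose screening hits from any of four coupled enzyme assays that gave an IC50 when retested across doses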;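 note: the DPM-DC format reads NADH fluorescence rather than 340 nm absorbance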
# Autofluor 339 – intrinsic fluorescence of library compounds, ex339/em460 – biochemical, MLSMR library, data from DPM-DC assay, artefact control, profiling panel; compound autofluorescence, ex339/em460 nm, NADH buffer; active compounds read high; 1 = no-compound wells, NADH background; fluorescence fold increase at 10 µM; hit rate 5.5% among 65,000;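 active = at 10 µM, mean starting fluorescence two-fold or more over control wells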;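 note: signal is the first read of a kinetic run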
# PMK inhibit – S. pneumoniae PMK inhibitors, primary screen, biochemical, mevalonate pathway, pilot trial included. inhibition, % at 10 µM. hit rate 0.49% among 65,000. phosphomevalonate kinase (Streptococcus pneumoniae D39). purified PMK, PK/LDH-coupled NADH absorbance 340 nm;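 active = top-ranked compounds by inhibition in the single 10 µM screen, taking a fixed number of the strongest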
# Spn MK inh – S. pneumoniae MK inhibitors, primary screen, biochemical, PK/LDH-coupled NADH absorbance; hit rate 0.48% among 65,000; inhibition, % at 10 µM; purified MK, PK/LDH-coupled NADH absorbance 340 nm;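 active = ranked among the strongest by inhibition in the single 10 µM screen, a fixed top-ranked set picked for dose follow-up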
# Spn DPM-DC inh – S. pneumoniae DPM-DC inhibitors, primary screen, biochemical, PK/LDH-coupled NADH fluorescence | AID 556, 2006 | diphosphomevalonate decarboxylase (Streptococcus pneumoniae D39) | hit rate 0.49% among 65,000 | calls only at 10 µM | purified DPM-DC;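 active = the 320 compounds with the highest percent inhibition in the single-dose primary screen, excluding strongly autofluorescent ones, cut at about 32% in these data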;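 note: kinetic rate of NADH fluorescence loss reporting ADP formed by the decarboxylase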
# Hits are given with their value; . = inactive; / = no result shown; + = active, no number. Most compounds without a hit are left out; they make up all but 6.5% or so of the library.
SMILES,Abs 340nm,NADH enzymes,Autofluor 339,PMK inhibit,Spn MK inh,Spn DPM-DC inh
Cc1c(-c2cccs2)[n+](=O)c2c(n1[O-])CCCCC2,.,.,.,.,.,.
Cc1nc2c(-c3ccccc3)c(C)nn2c(C)c1CCC(=O)NCc1ccco1,.,.,.,.,.,.
COc1ccc(C2N3CC4(C)CN2CC(C)(C3)C4O)cc1 (centres undefined),.,.,.,.,.,.
CCOC(=O)c1c(C)[nH]c(C(=O)C(C)OC(=O)c2cccc(OCc3c(C)noc3C)c2)c1C (centres undefined),.,.,.,.,.,.
COc1cc(CNc2ccc3c(c2)CCC3)cc(OC)c1O,.,.,.,.,44.0,.
CCn1c2ccccc2c2nnc(SCC(=O)NC(CC(C)C)C(=O)OC)nc21 (centres undefined),.,.,.,.,.,.
CCOC(=O)c1c(C)oc2ccc(NS(=O)(=O)c3ccc4c5c(cccc35)C(=O)N4)cc12,.,.,.,.,.,.
CC(NC(=O)c1ccnc(C(C)(C)C)c1)c1ccccc1 (centres undefined),.,.,.,.,.,.
c1ccc(-c2nn3c(Cn4nnc5ccccc54)nnc3s2)cc1,.,.,.,.,.,.
COc1ccc2nc(-c3ccccc3)[nH]c2c1,.,.,2.34,.,.,/
COCC(=O)N(C)c1nnc(-c2cnc(C)cn2)s1,.,.,.,32,.,.
COC(=O)c1ccc(COc2ccc3c(C)c(C)c(=O)oc3c2C)o1,.,.,2,.,.,.
CCC(=O)N/C(N)=N/c1nc(C)c2cc(OC)ccc2n1,.,.,2.1,.,.,/
CCN(CC)C(=O)c1sc2nc(-c3ccccn3)[nH]c(=O)c2c1C,.,.,3.35,.,.,+
CCOC(=O)N1CCN(C(=O)CN(Cc2ccccc2)S(=O)(=O)c2ccc(OC)c(C)c2)CC1,.,.,.,.,+,.
CCC(C)Sc1nc2c(c(=O)[nH]c(=O)n2C)n1Cc1ccccc1Cl (centres undefined),.,.,.,.,.,.
CCn1c(SCC(=O)Nc2cc(OC)ccc2OC)nnc1C1CCCCC1,.,.,.,.,.,.
CCOC(=O)c1[nH]c2ccc(F)cc2c1NC(=O)C(C)N1CCc2cc(OC)c(OC)cc2C1 (centres undefined),.,.,.,.,.,.
COCCOC(=O)c1c(C)n(C)c2ccc(OC(=O)C3CC3)cc12,.,.,.,.,.,.
Cc1occc1C(=O)NCCCc1ccccc1,.,.,.,.,.,.
COCc1cc(C)nc(N2CCOCC2)c1C#N,.,.,2.1,.,.,/
CCOc1ccc2cc(C#N)c(SCC(=O)N3CCCC3)nc2c1,.,.,2.1,.,.,.
CCc1nnc(NC(=O)CN2CCOCC2)s1,.,.,.,.,.,.
O=C(Nc1ccc(F)cc1)N1CCC(c2nc3c(nnn3Cc3cccc(Cl)c3)c(=O)[nH]2)CC1,.,.,.,.,49,.
Cc1sc2ncnc(NCC(c3ccco3)N(C)C)c2c1C (centres undefined),.,.,.,30,56,.
SMILES,Abs 340nm,NADH enzymes,Autofluor 339,PMK inhibit,Spn MK inh,Spn DPM-DC inh
COc1ccc(C(=O)N2CCN(Cc3ccccc3C)CC2)cc1OC,.,.,.,.,.,.
CCCn1c(SCC(N)=O)nnc1-c1ccco1,.,.,.,.,.,.
CCOc1ccc2nc(-c3ccccc3)[nH]c2c1,.,.,3.99,.,.,/
O=C(CSc1nc2nc(-c3cccs3)cc(C(F)(F)F)c2c(=O)[nH]1)NCc1ccco1,.,.,4.9,.,.,/
Fc1ccc(Cn2nnnc2CN2CCc3ccccc3C2)cc1,.,.,.,.,.,.
Cc1cccc(NS(=O)(=O)c2ccc(Oc3ccccc3)cc2)n1,.,.,2.9,.,.,.
COC(=O)Cn1c(=NC(=O)CSCC(=O)NC2CCCCC2)sc2cc(OC)ccc21,.,.,2.1,.,.,/
Clc1cccc(Nc2ncnc3c2cnn3-c2ccccc2)c1,.,.,2.12,.,.,.
COc1ccc(OCCNC(=O)c2ccccc2OCC(=O)N2CCCCC2)cc1,.,.,.,.,.,.
CCOC(=O)N1CCC2(CC1)CC(=O)c1c(ccc3oc(C(=O)O)c(C)c13)O2,.,.,3.4,.,.,/
Cn1ccnc1C(O)(c1nnc(-c2ccccc2)o1)C(F)(F)F (centres undefined),.,.,.,.,.,.
Cc1ccc2cc3cc(C(=O)NCCN4CCOCC4)oc3nc2c1,.,.,3.2,.,.,/
